An excerpt weighted towards active compounds, which were near 11% of everything screened.
NPR1 antag: Natriuretic polypeptide receptor (hNpr1) antagonism - Primary qHTS. HEK293 hNpr1 GloSensor cGMP, ANP-stimulated luminescence. Atrial natriuretic peptide receptor 1 (Homo sapiens), P16066. 76,000 tested, 1.6% active. Potency, µM (series often up to 46.3 µM), usual class: inhibitors; calls by dose curve; also: nearly all actives have a fitted effect of over 60% in size
Target sequence (P16066 whole entry, looked up): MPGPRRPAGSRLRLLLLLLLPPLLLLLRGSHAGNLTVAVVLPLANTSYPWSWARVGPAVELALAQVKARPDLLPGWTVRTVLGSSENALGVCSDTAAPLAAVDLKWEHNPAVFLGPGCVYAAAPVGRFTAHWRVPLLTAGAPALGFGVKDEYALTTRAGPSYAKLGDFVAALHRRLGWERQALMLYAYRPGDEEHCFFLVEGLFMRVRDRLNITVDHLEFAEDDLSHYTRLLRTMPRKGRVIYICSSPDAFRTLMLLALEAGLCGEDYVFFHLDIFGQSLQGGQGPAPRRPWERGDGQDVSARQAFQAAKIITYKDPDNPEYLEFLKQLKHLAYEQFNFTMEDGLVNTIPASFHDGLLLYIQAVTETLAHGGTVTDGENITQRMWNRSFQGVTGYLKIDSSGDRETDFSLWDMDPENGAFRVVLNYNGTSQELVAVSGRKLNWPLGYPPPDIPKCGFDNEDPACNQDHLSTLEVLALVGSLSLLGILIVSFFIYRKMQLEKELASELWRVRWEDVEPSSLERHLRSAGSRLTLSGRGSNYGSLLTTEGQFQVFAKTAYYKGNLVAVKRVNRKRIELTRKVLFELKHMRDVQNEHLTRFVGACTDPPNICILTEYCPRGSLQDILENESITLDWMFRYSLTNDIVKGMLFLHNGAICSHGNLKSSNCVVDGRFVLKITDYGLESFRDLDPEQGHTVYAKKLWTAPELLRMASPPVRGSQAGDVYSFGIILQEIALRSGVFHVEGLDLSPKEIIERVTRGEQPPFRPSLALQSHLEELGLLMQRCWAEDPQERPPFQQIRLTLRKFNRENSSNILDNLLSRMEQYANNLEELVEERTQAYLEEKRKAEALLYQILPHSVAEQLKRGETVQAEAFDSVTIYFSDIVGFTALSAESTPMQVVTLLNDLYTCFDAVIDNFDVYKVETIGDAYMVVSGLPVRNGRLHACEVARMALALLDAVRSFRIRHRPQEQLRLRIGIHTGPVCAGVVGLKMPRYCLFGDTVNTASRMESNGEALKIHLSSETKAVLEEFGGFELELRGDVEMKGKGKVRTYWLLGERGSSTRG
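Compound pre-incubated 30 min at room temperature on GloSensor-loaded HEK293 cells stably carrying hNpr1 and the pGS-40F cGMP biosensor. Stimulation uses hNppA at 0.1 nM final; luminescence is taken at baseline and 20 min post-agonist.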
HEK cytotox: Cytotoxic Profiling in HEK 293 Cell Line of Diverse Libraries Using Quantitative High-Throughput Screening. HEK 293 viability, ATP luminescence (CellTiter-Glo), 48-72 h. Potency, µM (top dose mostly 115 µM), actives largely listed as inhibitors. 94,000 tested, 6.6% active; also: nearly all actives have a fitted effect of over 60% in size
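Cells seeded first (HEK 293, 250 cells/well), then compound added by pintool. Incubation ran 48 or 72 hr at 37 degree Celsius. CellTiter-Glo was added and luminescence imaged after 10 min at room temperature.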
FLuc inh: Firefly luciferase inhibition profiling of diverse chemical library using quantitative high-throughput screening; purified P. pyralis luciferase, luminescence, biochemical; Potency, µM (doses to about 115 µM), actives largely listed as inhibitors; 76,000 tested, 2.5% active; AID 1347043, 2019; also: nearly all actives have a fitted effect of over 65% in size
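Luminescence read by CCD imager after adding enzyme (10nM final) to wells holding compound, titrated in qHTS. Substrates 10uM each D-luciferin and ATP; buffer 50mM Tris acetate pH 7.5, 10mM Mg acetate, Tween-20, BSA.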
3T3 cytotox: Cytotoxic Profiling in NIH 3T3 Cell Line of Diverse Libraries Using Quantitative High-Throughput Screening | NIH 3T3 viability, CellTiter-Glo ATP luminescence, 48-72 h | Potency, µM (doses to about 96.7 µM), most hits filed as inhibitors | 94,000 tested, 4.3% active; also: nearly all actives have a fitted effect of over 55% in size
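ATP-dependent luminescence (CellTiter-Glo) served as the viability signal for NIH 3T3 cells treated with compound for 48 or 72 hr at 37 °C.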
Of the large screens only hits and unclear results are named; the others gave an inactive call. Unless noted, calls follow the shape of the dose curve; as a rule, active = well fitted curve in the direction sought with a large enough effect; inconclusive = small, poorly fitted or top-dose-only effect, or another doubt; inactive = no such curve, though single readings can be large; an effect the other way counts as inactive or inconclusive.

Cc1noc(-c2ccc(OC3CN(C(=O)Nc4cccc(F)c4)C3)cc2)n1	NPR1 antag inconclusive, HEK cytotox inconclusive, 3T3 cytotox inconclusive
Cc1ccc(-c2nc(C(=O)N3CCN(c4cccc(C)c4)CC3)no2)cc1	HEK cytotox inconclusive, FLuc inh 18µM, 3T3 cytotox inconclusive
Cc1noc(C)c1[S+](=O)([O-])N1CCCC2(COc3ccccc3C(=O)N2)C1 (centres undefined)	NPR1 antag inconclusive, HEK cytotox 22.4µM, 3T3 cytotox 35.5µM
CCN1CCN(C(=O)c2cc(-c3ccc(OC)cc3)nc3c2cnn3C)CC1	none (no result: NPR1 antag, FLuc inh)
O=C(O)CCn1ncc2cc(OC3CCN(C(=O)Oc4ccccc4Cl)CC3)ccc21	3T3 cytotox 8.9µM (no result: NPR1 antag)
Cc1ccc([S+](=O)([O-])N2CCCC(C(=O)N3CCC4(CC3)CC(=O)Nc3ccccc3O4)C2)cc1 (centres undefined)	HEK cytotox 35.5µM, 3T3 cytotox inconclusive (no result: NPR1 antag, FLuc inh)
O=C(NC1CC1)c1cc(C2CC2)nc2c1c(C1CCCN1)nn2-c1ccccc1 (centres undefined)	HEK cytotox 79µM, 3T3 cytotox 32µM (no result: NPR1 antag, FLuc inh)
C[C@@]12CO[C@@H](Cc3ccccc3)O[C@@H]1CC[C@]1(C)[C@@H]2CC[C@@H](O)[C@H]1CC(=O)N1CCCC1	none
O=C(NC1CCCC1)C1CCCN1C(=O)c1cccc(-c2cccnc2)c1 (centres undefined)	none (no result: NPR1 antag, FLuc inh)
COc1ccccc1CCC(=O)N1CCN(c2cc(-c3ccc(Cl)cc3)[nH]n2)CC1	HEK cytotox inconclusive, 3T3 cytotox 32µM
O=C(Cc1c[nH]c2ncc(-c3ccccc3)cc12)Nc1cccnc1	HEK cytotox 71µM, 3T3 cytotox 28µM
O=C(NCc1ccc(F)cc1)C1CCc2sc(C(=O)N3CCCC3)cc2C1 (centres undefined)	HEK cytotox 50.1µM, 3T3 cytotox inconclusive
N#Cc1ccc2nc([C@H]3CCN(Cc4ccccn4)C3)[nH]c2c1	HEK cytotox 100µM, FLuc inh inconclusive, 3T3 cytotox 63.1µM
CNC(=O)c1cc(C)nc2onc(C3CCN(C(=O)c4ccc(Cl)nc4)CC3)c12	none (no result: NPR1 antag, FLuc inh)
O=C(C1CCN(Cc2ccccc2-c2ccccc2F)CC1)N1CCN(Cc2ccccc2)CC1	HEK cytotox 35.5µM, 3T3 cytotox 25.1µM (no result: NPR1 antag, FLuc inh)
Cc1noc(-c2cn(C3CCN(C(=O)c4ccc(C)s4)CC3)nn2)n1	none
O=C(c1ccnc(-c2ccncc2)c1)N1CCCC1	none
Cc1nc(-c2ccc(F)cc2)n(Cc2nc(-c3ccc(OC(C)C)cc3)oc2C)c(=O)c1CCO	none
O=C(NCc1cccnc1)c1ccc(N2CC3CC(C2)[C@H]2CCCC(=O)N2C3)nc1 (some centres undefined)	3T3 cytotox 5µM
COc1ccc(-n2nc(C3CCN([S+](=O)([O-])c4ccc(C)cc4)CC3)[nH]c2=O)cc1	none
CCN1CCN(C(=O)C2CCc3nc(N4CCN(C(=O)C5CCC5)CC4)sc3C2)CC1 (centres undefined)	none
Cc1ccc(-c2ccccc2CN2CCN([S+](=O)([O-])CCC(F)(F)F)CC2)cc1Cl	HEK cytotox inconclusive (no result: NPR1 antag, FLuc inh)
CC(C)(C)c1ccc(-c2cc(C[C@H]3CNCC[C@H]3CC(=O)N3CCC(Cc4ccccc4)CC3)no2)cc1	none
OC(c1cccc(C(F)(F)F)c1)c1nc(Nc2ccc(F)cc2)n[nH]1 (centres undefined)	HEK cytotox 79.4µM, 3T3 cytotox inconclusive
COc1ccc(C2Cn3nnc(C(=O)N4CCC(C(=O)NCCC5=CCCCC5)CC4)c3CO2)cc1 (centres undefined)	none
O=C1CC2(CCN(C(=O)C3CCCN(C(=O)Nc4ccc(Cl)cc4)C3)CC2)Oc2ccccc2N1 (centres undefined)	HEK cytotox 22.4µM, 3T3 cytotox inconclusive (no result: NPR1 antag, FLuc inh)
Cc1cc(Cn2cc3c4c(cccc42)[C@H](CC(C)C)N[C@H](C(=O)NCc2nccs2)C3)no1	HEK cytotox 22µM, 3T3 cytotox inconclusive
O=C(NC1CCCC1)c1csc(N2CCN(c3cccc(Cl)c3)CC2)n1	HEK cytotox 35µM, 3T3 cytotox inconclusive
COc1ccc(C(=O)N[C@H]2C[C@@H](c3nc(-c4ccc(Cl)cc4)no3)N(C)C2)cc1	NPR1 antag inconclusive, HEK cytotox 56µM, FLuc inh inconclusive, 3T3 cytotox inconclusive
COC[C@@H]1CN(C(=O)CCc2ccccc2)C[C@H]1c1ccccn1	none (no result: NPR1 antag, FLuc inh)
O=C(c1ccc(N2CCC(CO)C2)nc1)N1CCC(N2CCOCC2)CC1 (centres undefined)	none
COc1cncc(Nc2cnc3ccc(-c4ccc(OC)nc4)nn23)c1	HEK cytotox inconclusive
CCN1c2cc(C(=O)Nc3cccc(OC(F)(F)F)c3)ccc2C(=O)N2CCCCCC21 (centres undefined)	HEK cytotox inconclusive, 3T3 cytotox 28µM
O=C(Cc1ccccc1)NC1CN(c2ccnc3ccnn23)C1	none (no result: NPR1 antag, FLuc inh)
Cc1ccc(CN2CCCOCCNC(=O)CC2)s1	none
COc1ccc(-c2cc(N3CCC(NC(=O)c4ccncc4)C3)n[nH]2)cc1 (centres undefined)	HEK cytotox inconclusive, FLuc inh inconclusive
OC(c1nc(Nc2ccc(Cl)cc2)n[nH]1)C1CC1 (centres undefined)	HEK cytotox inconclusive, FLuc inh 22.4µM, 3T3 cytotox inconclusive
COc1ccc(CNC(=O)C[C@@H]2CCNC[C@@H]2Cc2cc(-c3ccc(F)cc3)on2)cc1	HEK cytotox 79µM, 3T3 cytotox inconclusive
O=C(O)CCn1ncc2cc(OCC3CCN(C(=O)c4cc(F)ccc4Cl)CC3)ccc21	3T3 cytotox 32µM (no result: NPR1 antag)
O=C(c1ccccc1C(F)(F)F)N1CCOc2ccc(CN3CCOCC3)cc2C1	none
CCOC(=O)C1=C(C)N(Cc2ccc(C(=O)N3CCCCC3)cc2)C(=O)CC1c1cccc(C)c1 (centres undefined)	NPR1 antag inconclusive, HEK cytotox 40µM, 3T3 cytotox inconclusive
COc1cccc(-c2cc3c(=O)n(CCNC(=O)c4cccnc4)ccn3n2)c1	FLuc inh inconclusive
CC1(c2noc(-c3ccncc3)n2)CCN(C(=O)CCc2cc(Cl)no2)CC1	HEK cytotox inconclusive (no result: NPR1 antag, FLuc inh)
CCOCCOC1CCN(C(=O)c2cccc(F)c2)CC1	none
COc1ccc(Nc2cnc3ccc(-c4cccc(CO)c4)nn23)cc1OC	HEK cytotox inconclusive, FLuc inh inconclusive, 3T3 cytotox inconclusive
Cc1noc(C2CC3(CCN(C(=O)CCCc4ccccc4)CC3)CN2C)n1 (centres undefined)	none (no result: NPR1 antag, FLuc inh)
COc1ccc(-c2ccnc(-c3nnc(C)n3C(C)C)c2)cc1OC	3T3 cytotox 100µM
CC(C)c1ccc(CN2CC(CN[S+](=O)([O-])c3ccccc3)C3(C2)CN(c2ccccc2)C3)cc1 (centres undefined)	HEK cytotox inconclusive, 3T3 cytotox 40µM
CN1Cc2ccccc2NCCC1=O	3T3 cytotox inconclusive (no result: NPR1 antag, FLuc inh)
COc1cccc(-c2c(C(=O)NCC(C)C)nc3sccn23)c1	none (no result: NPR1 antag, FLuc inh)
O=C1NC2(CCCN(Cc3ccc(F)cc3)C2)COc2ccccc21 (centres undefined)	HEK cytotox inconclusive, 3T3 cytotox inconclusive

Bioassay records: PubChem BioAssay, National Center for Advancing Translational Sciences (NCATS)
